± gives the standard deviation of the averaged measurements.
System: Serratia marcescens K904 PosmB-luxCDABE reporter (pMQ747)
Assay: PosmB-lux reporter fold induction (RLU/OD600 relative to no-compound control), highest over Biolog concentrations; higher = stronger reporter activation
Details: ΔrcsB mutant CMS5177; 4 h
Procedure: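 Serratia marcescens K904 (wild type) or its isogenic ΔrcsB mutant, carrying the Rcs-dependent PosmB-luxCDABE reporter plasmid pMQ747, was grown in LB at OD600 0.1 in Biolog Phenotype MicroArray plates PM11-20 for 4 h at 30-32°C. Each compound is present at 3-4 proprietary concentrations (not stated); per the Fig. S1 legend the value given is the highest fold over those wells. Three independent trials.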

Compound | PosmB-lux reporter fold induction
C[C@H]1c2cccc(O)c2C(=O)C2=C(O)[C@]3(O)C(=O)C(C(N)=O)=C(O)[C@@H](N(C)C)[C@@H]3[C@@H](O)[C@@H]21 [Doxycycline] (Biolog plate: PM13, well positions: C5-8) | 1.91 ± 0.69
C[n+]1cc2c3c(ccc2c2ccc4cc5c(cc4c21)OCO5)OCO3 [Sanguinarine] (Biolog plate: PM14, well positions: A9-12) | 1.14 ± 0.32
NC(=O)NO [Hydroxyurea] (Biolog plate: PM15, well positions: H5-8) | 13.9 ± 5.4
NO [hydroxylamine] (Biolog plate: PM19, well positions: G9-12) | 1.39 ± 0.47
C[C@@H]1NC(=O)[C@@H](N)CNC(=O)[C@H](C2CCNC(=N)N2)NC(=O)/C(=C/NC(N)=O)NC(=O)[C@H](CNC(=O)CC(N)CCCN)NC1=O.N=C1NCC[C@H]([C@@H]2NC(=O)/C(=C/NC(N)=O)NC(=O)[C@H](CNC(=O)C[C@@H](N)CCCN)NC(=O)[C@H](CO)NC(=O)[C@@H](N)CNC2=O)N1 [Capreomycin] (Biolog plate: PM11, well positions: D1-4) | 1.09 ± 0.081
CCn1cc(C(=O)O)c(=O)c2cc(F)c(N3CCNCC3)cc21 [norfloxacin] (Biolog plate: PM16, well positions: B1-4) | 1.91 ± 0.65
[Cl][Cu][Cl] [Cupric chloride] (Biolog plate: PM13, well positions: H1-4) | 1.06 ± 0.1
NCC[C@H](O)C(=O)N[C@@H]1C[C@H](N)[C@@H](O[C@H]2O[C@H](CN)[C@@H](O)[C@H](O)[C@H]2O)[C@H](O)[C@H]1O[C@H]1O[C@H](CO)[C@@H](O)[C@H](N)[C@H]1O [Amikacin] (Biolog plate: PM11, well positions: A2-4) | 1 ± 0.088
OB(O)O [Boric acid] (Biolog plate: PM14, well positions: C1-4) | 23.8 ± 12
Cc1noc(NS(=O)(=O)c2ccc(N)cc2)c1C [sulfisoxazole] (Biolog plate: PM18, well positions: C5-8) | 1.5 ± 0.35
CC1(C)S[C@@H]2[C@H](NC(=O)[C@H](NC(=O)N3CCNC3=O)c3ccccc3)C(=O)N2[C@H]1C(=O)O [Azlocillin] (Biolog plate: PM13, well positions: B1-4) | 1.27 ± 0.56
CC1(C)S[C@@H]2[C@H](NC(=O)Cc3ccccc3)C(=O)N2[C@H]1C(=O)O [Penicillin G] (Biolog plate: PM12, well positions: A2-4) | 1.02 ± 0.19
NC(CO)C(=O)NNCc1ccc(O)c(O)c1O (stereo not given) [Benserazide] (Biolog plate: PM20, well positions: A9-12) | 0.916 ± 0.14
C/C=C/C=C/C(=O)O [sorbic acid] (Biolog plate: PM16, well positions: H9-12) | 4.84 ± 2.9
Cc1ccccc1C(OCCN(C)C)c1ccccc1 (stereo not given) [orphenadrine] (Biolog plate: PM20, well positions: B1-4) | 1.4 ± 0.12
CN(C)c1ccc(C(=C2C=CC(=[N+](C)C)C=C2)c2ccc(N(C)C)cc2)cc1 [crystal violet] (Biolog plate: PM20, well positions: E1-4) | 1.24 ± 0.17
CC(CN1c2ccccc2Sc2ccccc21)N(C)C (stereo not given) [Promethazine] (Biolog plate: PM14, well positions: H5-8) | 1.43 ± 0.21
CC(C)NCC(O)COc1cccc2ccccc12 (racemic) [D,L-propranolol] (Biolog plate: PM20, well positions: B5-8) | 1.24 ± 0.19
CC(C(=O)O)c1cccc(C(=O)c2ccccc2)c1 (stereo not given) [ketoprofen (an NSAID)] (Biolog plate: PM18, well positions: A2-4) | 1 ± 0.37
NC(=O)N/N=C/c1ccc([N+](=O)[O-])o1 [5-Nitro-2-furaldehyde semicarbazone] (Biolog plate: PM15, well positions: E5-8) | 3.61 ± 0.9

Compound | PosmB-lux reporter fold induction
[Cl-].[Cs+] [Cesium chloride] (Biolog plate: PM13, well positions: F1-4) | 1.64 ± 0.47
O=C(O)c1ccccc1S [Thiosalicylic acid] (Biolog plate: PM17, well positions: A9-12) | 0.982 ± 0.15
Cc1cc(NS(=O)(=O)c2ccc(N)cc2)no1 [Sulfa-methoxazole] (Biolog plate: PM12, well positions: G5-8) | 1.9 ± 1.2
O=C(O)/C=C/c1ccccc1 [cinnamic acid] (Biolog plate: PM19, well positions: C9-12) | 1.17 ± 0.32
[Cl-].[Li+] [lithium chloride] (Biolog plate: PM17, well positions: F1-4) | 2.92 ± 1
CN[C@@H]1[C@@H](O[C@H]2O[C@H](CO)[C@@H](N)[C@H](O)[C@H]2O)OC2C[C@@H](N)[C@@H](O[C@H]3[C@H](O)[C@@H](O)[C@H](N)C[C@@H]3N)OC2[C@@H]1O (stereo not given in full) [apramycin] (Biolog plate: PM20, well positions: A5-8) | 1.48 ± 0.21
CC(Oc1ccccc1)C(=O)N[C@@H]1C(=O)N2[C@@H]1SC(C)(C)[C@@H]2C(=O)O (stereo not given in full) [phenethicillin] (Biolog plate: PM19, well positions: F1-4) | 1.15 ± 0.37
Cn1nnnc1SCC1=C(C(=O)O)N2C(=O)[C@@H](NC(=O)[C@H](OC=O)c3ccccc3)[C@H]2SC1 [cefamandole nafate] (Biolog plate: PM17, well positions: G5-8) | 1.52 ± 0.36
CN[C@@H]1[C@H](O[C@H]2[C@H](O[C@H]3[C@H](O)[C@@H](O)[C@H](NC(=N)N)[C@@H](O)[C@@H]3NC(=N)N)O[C@@H](C)[C@]2(O)CO)O[C@@H](CO)[C@H](O)[C@H]1O [dihydro-streptomycin] (Biolog plate: PM19, well positions: G5-8) | 0.97 ± 0.18
NCC(=O)O [Glycine] (Biolog plate: PM13, well positions: F5-8) | 1.39 ± 0.27
CCC(C)CCCC(=O)N[C@@H](CCN)C(=O)N[C@H](C(=O)N[C@@H](CCN)C(=O)N[C@H]1CCNC(=O)[C@H]([C@@H](C)O)NC(=O)[C@H](CCN)NC(=O)[C@H](CCN)NC(=O)[C@H](CC(C)C)NC(=O)[C@@H](CC(C)C)NC(=O)[C@H](CCN)NC1=O)[C@@H](C)O (stereo not given in full) [Colistin] (Biolog plate: PM11, well positions: C5-8) | 1.1 ± 0.22
CS(=O)(=O)c1ccc([C@@H](O)[C@@H](CO)NC(=O)C(Cl)Cl)cc1 [thiamphenicol] (Biolog plate: PM18, well positions: A9-12) | 0.916 ± 0.32
c1cnc2c(c1)ccc1cccnc12 [1,10-Phenanthroline] (Biolog plate: PM15, well positions: C9-12) | 1.32 ± 0.23
CC1(C)S[C@@H]2[C@H](NC(=O)[C@H](N)c3ccc(O)cc3)C(=O)N2[C@H]1C(=O)O [Amoxicillin] (Biolog plate: PM11, well positions: B1-4) | 0.968 ± 0.11
Cc1nnc(SCC2=C(C(=O)O)N3C(=O)[C@@H](NC(=O)Cn4cnnn4)[C@H]3SC2)s1 [Cefazolin] (Biolog plate: PM11, well positions: E1-4) | 1.12 ± 0.15
CCCCCCCCCCCC[N+](C)(C)CCCS(=O)(=O)[O-] [lauryl sulfobetaine] (Biolog plate: PM19, well positions: G1-4) | 1.4 ± 0.45
O=c1c(O)c(-c2cc(O)c(O)c(O)c2)oc2cc(O)cc(O)c12 [myricetin] (Biolog plate: PM18, well positions: G9-12) | 0.868 ± 0.31
O=C(N[C@H](CO)[C@H](O)c1ccc([N+](=O)[O-])cc1)C(Cl)Cl [Chloramphenicol] (Biolog plate: PM14, well positions: F1-4) | 1.87 ± 1.1
O=C1CN(/N=C/c2ccc([N+](=O)[O-])o2)C(=O)N1 [Nitrofurantoin] (Biolog plate: PM14, well positions: E5-8) | 1.19 ± 0.084
CCN1CCN(C(=O)N[C@@H](C(=O)N[C@@H]2C(=O)N3[C@@H]2SC(C)(C)[C@@H]3C(=O)O)c2ccccc2)C(=O)C1=O [Piperacillin] (Biolog plate: PM14, well positions: F5-8) | 1.2 ± 0.13
